# A selection: hits, their analogues and other compounds. The true share with any hit is near 0.47%.
# UDG counterscr: counter-screen for AID inhibitors: uracil-DNA glycosylase inhibition; AID 1347430; FRET deamination/UDG coupled assay, UDG read, 4 h; Potency, µM (titrated, usually from 115 µM), for inactives: at the top dose activity change, negative = inhibition, most hits filed as inhibitors; actives 0.14% (n = 91,000); also: nearly all actives have a fitted effect of over 65% in size
# AID inhibitor: activation induced cytidine deaminase inhibition. Potency, µM (series often up to 115 µM), usual class: inhibitors. actives 0.32% (n = 91,000). Q9GZX7. AID deamination FRET fluorescence, UDG-coupled, 4 h. AID 1347428; also: nearly all actives have a fitted effect of over 25% in size
# Target sequence (Q9GZX7 whole entry, looked up): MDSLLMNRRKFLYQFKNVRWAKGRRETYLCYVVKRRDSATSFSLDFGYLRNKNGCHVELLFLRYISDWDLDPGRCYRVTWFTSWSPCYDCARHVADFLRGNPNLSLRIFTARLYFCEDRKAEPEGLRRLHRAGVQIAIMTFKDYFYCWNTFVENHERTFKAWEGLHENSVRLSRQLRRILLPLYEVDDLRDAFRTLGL
# An asterisk follows results filed as active; i = inactive; ? = inconclusive; [ ] = dose if it differs, or a comment. Calls follow the shape of the dose curve; as a rule, active = well fitted curve in the direction sought with a large enough effect; inconclusive = small, poorly fitted or top-dose-only effect, or another doubt; inactive = no such curve, though single readings can be large; an effect the other way counts as inactive or inconclusive. % is scaled to controls: 0 for no effect and ±100 for the full control effect; potency is read from the fitted curve at half-maximal effect.
SMILES,UDG counterscr,AID inhibitor
COc1ccc(NC(=O)CC2Nc3ccccc3NC2=O)cc1 (configuration not stated),-8%,i
Cc1ccc(NC(=O)Cc2nnc(SCC(=O)NC34CC5CC(CC(C5)C3)C4)n2C)cc1C,89µM*,i
COc1ccc(N(C)C(=O)c2cn(C3CCCCC3)c(=O)c3c2c2ccccc2n3C)cc1,?,40µM*
COc1ccc(NC(=O)C2CCCN(c3nnc(-n4c(C)ccc4C)s3)C2)cc1OC (configuration not stated),-1%,i
COc1cccc(NC(=O)CCN2CCN(c3ccccc3)CC2)c1,-7%,i
O=Cc1cc(Cc2ccccc2Cl)cc(Br)c1O,-14%,35µM*
O=C(CSc1nnc(-c2ccccc2)o1)N1CCCc2ccccc21,-6%,?
COCCCNC(=O)c1oc2c(c1C)-c1nn(Cc3cccc(Cl)c3)cc1CC2,-14%[57.5 µM],89µM*
CCOc1ccc2oc(=O)cc(-c3cc4ccccc4o3)c2c1,9%,i
CC(C)(C)c1ccc(C(=O)NCC(c2cccs2)S(=O)(=O)c2ccc(F)cc2)cc1 (configuration not stated),79µM*,i
Cc1ccc(OCc2ccc(-c3nc(C#N)c(N4CCC(C(N)=O)CC4)o3)o2)cc1,-1%,i
